# About 83,000 compounds went through this panel and 20% of them were active in at least one assay; those are over-represented in the sample as a whole.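 Results are percent growth after 48 hours of single-concentration exposure. 100 means growth as in untreated cells, lower positive values show inhibition; negative values down to -100 show cell death.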 Calls of active or inactive are those of the source. How the source made its calls: active means growth percent below 10; inactive means the rest.
# Test system: NCI-H23 lung
# Test: NCI-60 one-dose screen, 48 h (100 = growth as untreated, 0 = no growth, -100 = all killed)
# Settings: 10 µM unless noted
row,Structure (SMILES),growth
1,COc1ccc(NC(=O)c2ccccc2-c2ccccc2)c(C(N)=O)c1,53.7% (inactive)
2,CC(=O)N1N=C(c2ccc(Cl)cc2)CC1c1c(C)nn(-c2ccccc2)c1N(C)Cc1ccccc1 (centres undefined),78.3% (inactive)
3,O=C(N/N=C/c1cccc(O)c1O)c1ccccc1,28.2% (inactive)
4,Clc1ccc(C2c3ccccc3-c3nccn32)c(Cl)c1 (centres undefined),40% (inactive)
5,OCc1n(Cc2ccc3ccccc3c2)cc[n+]1Cc1ccc2ccccc2c1,67.7% (inactive)
6,CCOC(=O)c1cnc2c(C)cc(C)cc2c1NCCCN(C)C,35.2% (inactive)
7,Cc1nn(-c2ccccc2)cc1/C=C1\SC(N2CCCCC2)=NC1=O,104% (inactive)
8,OCCCc1n(Cc2ccc3ccccc3c2)c2ccccc2[n+]1Cc1ccc2ccccc2c1,19% (inactive)
9,Cc1ccccc1NC(=O)NC(CC(N)=O)c1ccc2c(c1)nc(-c1cccc(Oc3ccc(C(C)(C)C)cc3)c1)n2CCCN1CCCCC1C (centres undefined),64.7% (inactive)
10,CC[C@@H](C)/C=C(C)/C=C/C(=O)c1c(O)c(-c2ccc(O)cc2)cn(OC2CC(=O)CCC(C)OC(=O)CC2O)c1=O (some centres undefined),26.8% (inactive)
11,COc1ccc2c(c1)c(CC(=O)[Se]C)c(C)n2C(=O)c1ccc(Cl)cc1,5.36% (active)
12,CC(=O)/C(=C/c1ccc(Cl)cc1)C(=O)c1ccccc1,88.6% (inactive)
13,O=C1c2cccc(NCCN=Cc3ccccc3O)c2C(=O)c2c(NCCN=Cc3ccccc3O)cccc21,27.8% (inactive)
14,c1ccc(CN=C(NCc2ccccc2)NCc2ccccc2)cc1,42.4% (inactive)
15,COc1ccccc1-n1c(-c2ccc(O)cc2C)cn2c3c(=O)[nH]c(=O)n(C)c3nc12,91.6% (inactive)
16,COc1ccc(-c2cnc(SCC(=O)Nc3ccc(-c4nc5ccccc5s4)cc3)n2-c2ccc(OC)cc2)cc1,101% (inactive)
17,COc1cc(Cl)cc(-c2nn(-c3cccc(NC(=O)c4cc(C(F)(F)F)cc(C(F)(F)F)c4)c3)cc2-c2ccncc2)c1,72.1% (inactive)
18,COc1c(O)cc2c(c1CC=C(C)C)OC(=O)c1c(cc(O)c(CC=C(C)C)c1O)O2,-8.77% (active)
19,O=C1/C(=C/c2cccc(Cl)c2)CCc2ccccc21,101% (inactive)
20,CCNCCCn1c2c(c3ccc(F)cc3c1=O)C(=O)c1cc(OC)cnc1-2,-40.4% (active)
21,CCN(CC)c1ccc(N=C2C=CC(=O)C=C2NC(C)=O)cc1,92.9% (inactive)
22,N#Cc1c(-c2ccccc2)cc(-c2ccccc2)n(CCC(=O)O)c1=O,72.9% (inactive)
23,COc1ccc2nc(NC(=O)CN3CCn4c(nnc4C(F)(F)F)C3)sc2c1,91.6% (inactive)
24,O=C1NC(=O)/C(=C\c2ccco2)S1,101% (inactive)
25,O=C1CNc2cc(Cl)ccc2N1,96.7% (inactive)

# Test system: NCI-H226 lung
# Test: as above
# Settings: 10 µM unless noted
row,Structure (SMILES),growth
1,CC(C)=CCCC(C)c1ccc(C)c2c1OCN(CC1CCNCC1)C2 (centres undefined),103% (inactive)
2,COc1ccc(C2CC(c3ccc4c(c3)OCO4)=NN2C=O)cc1 (centres undefined),87.6% (inactive)
3,COc1cc(-c2nc3sc4c(c3c(=O)[nH]2)CCCCCC4)cc(OC)c1OC,60.9% (inactive)
4,O=C(C(=O)N1CCOCC1)c1cn(CCCn2cc(C(=O)C(=O)N3CCOCC3)c3ccccc32)c2ccccc12,102% (inactive)
5,COc1ccc(/C=C2/SC(=Nc3c(C)nn(-c4ccccc4)c3N)NC2=O)cc1,51.1% (inactive)
6,C/C(=C\CCc1ccoc1)CC/C=C(\C)CCCN1CCOCC1,70.6% (inactive)
7,CO[C@H]1/C=C/O[C@@]2(C)Oc3c(C)c(O)c4c(O)c(c(/C=N/N5C(C)CN(Cc6ccc(C#N)cc6)CC5C)c(O)c4c3C2=O)NC(=O)/C(C)=C\C=C\[C@H](C)[C@H](O)[C@@H](C)[C@@H](O)[C@@H](C)[C@H](OC(C)=O)[C@@H]1C (some centres undefined),49.5% (inactive)
8,CCOC(=O)CNC(=O)C1(NC(=O)CNC(=O)OCc2ccccc2)CCCC1,115% (inactive)
9,COc1cnc2c(c1)C(=O)c1c-2n(CCCNC(C)C)c(=O)c2cc(F)ccc12,-52.6% (active)
10,Nc1ccc2c(c1Br)Cc1ccccc1-2,104% (inactive)
11,O=C1OC2(c3ccccc31)c1ccccc1-c1ccccc12,95.8% (inactive)
12,CCCCCCCCN(CCO)CCCCCCCC,92.8% (inactive)
13,Nc1ccc2c(c1)C(=O)c1cc(Cl)c(Cl)cc1-2,83.1% (inactive)
14,O=C(/C=C/c1cccc(Nc2ccnc3cc(Cl)ccc23)c1)c1ccc(Cl)cc1,49.5% (inactive)
15,COc1ccc(NC(=O)c2ccccc2-c2ccccc2)c(C(N)=O)c1,70.2% (inactive)
16,CC(=O)N1N=C(c2ccc(Cl)cc2)CC1c1c(C)nn(-c2ccccc2)c1N(C)Cc1ccccc1 (centres undefined),67% (inactive)
17,O=C(N/N=C/c1cccc(O)c1O)c1ccccc1,17.3% (inactive)
18,Clc1ccc(C2c3ccccc3-c3nccn32)c(Cl)c1 (centres undefined),66.6% (inactive)
19,OCc1n(Cc2ccc3ccccc3c2)cc[n+]1Cc1ccc2ccccc2c1,61.6% (inactive)
20,CCOC(=O)c1cnc2c(C)cc(C)cc2c1NCCCN(C)C,36.1% (inactive)

row,Structure (SMILES),growth
1,Cc1nn(-c2ccccc2)cc1/C=C1\SC(N2CCCCC2)=NC1=O,86.7% (inactive)
2,OCCCc1n(Cc2ccc3ccccc3c2)c2ccccc2[n+]1Cc1ccc2ccccc2c1,48.5% (inactive)
3,Cc1ccccc1NC(=O)NC(CC(N)=O)c1ccc2c(c1)nc(-c1cccc(Oc3ccc(C(C)(C)C)cc3)c1)n2CCCN1CCCCC1C (centres undefined),109% (inactive)
4,CC[C@@H](C)/C=C(C)/C=C/C(=O)c1c(O)c(-c2ccc(O)cc2)cn(OC2CC(=O)CCC(C)OC(=O)CC2O)c1=O (some centres undefined),15.8% (inactive)
5,COc1ccc2c(c1)c(CC(=O)[Se]C)c(C)n2C(=O)c1ccc(Cl)cc1,-34% (active)
6,CC(=O)/C(=C/c1ccc(Cl)cc1)C(=O)c1ccccc1,107% (inactive)
7,O=C1c2cccc(NCCN=Cc3ccccc3O)c2C(=O)c2c(NCCN=Cc3ccccc3O)cccc21,73.1% (inactive)
8,c1ccc(CN=C(NCc2ccccc2)NCc2ccccc2)cc1,51.1% (inactive)
9,COc1ccccc1-n1c(-c2ccc(O)cc2C)cn2c3c(=O)[nH]c(=O)n(C)c3nc12,92.4% (inactive)
10,COc1ccc(-c2cnc(SCC(=O)Nc3ccc(-c4nc5ccccc5s4)cc3)n2-c2ccc(OC)cc2)cc1,105% (inactive)
11,COc1cc(Cl)cc(-c2nn(-c3cccc(NC(=O)c4cc(C(F)(F)F)cc(C(F)(F)F)c4)c3)cc2-c2ccncc2)c1,76% (inactive)
12,COc1c(O)cc2c(c1CC=C(C)C)OC(=O)c1c(cc(O)c(CC=C(C)C)c1O)O2,88.1% (inactive)
13,O=C1/C(=C/c2cccc(Cl)c2)CCc2ccccc21,98.5% (inactive)
14,CCNCCCn1c2c(c3ccc(F)cc3c1=O)C(=O)c1cc(OC)cnc1-2,-59.1% (active)
15,CCN(CC)c1ccc(N=C2C=CC(=O)C=C2NC(C)=O)cc1,93.7% (inactive)
16,N#Cc1c(-c2ccccc2)cc(-c2ccccc2)n(CCC(=O)O)c1=O,69.2% (inactive)
17,COc1ccc2nc(NC(=O)CN3CCn4c(nnc4C(F)(F)F)C3)sc2c1,92.2% (inactive)
18,O=C1NC(=O)/C(=C\c2ccco2)S1,95.8% (inactive)
19,O=C1CNc2cc(Cl)ccc2N1,103% (inactive)
